Measurements from PubChem BioAssay (EPA / NIEHS).
Activity calls are given as the source filed them. The calls were made as follows, unless noted: active = hit-call score of the fitted dose curve at least 0.9, where 1 is the maximum; inactive = score below 0.9.

What was measured:
[1] = read-out: solute carrier (SLCO1B1), SLCO1B1 (gene 10599); assay: LTEA_HepaRG_SLCO1B1: Life Technologies and Expression Analysis (LTEA) Assay for solute carrier (SLCO1B1) using HepaRG (AID 2283530); details: mRNA level, 48 h; actives raise or lower the signal
Outline: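 Differentiated human HepaRG cells were exposed for 48 h in serum-free induction medium to eight half-log concentrations, top 100 uM, in 0.5% DMSO. SLCO1B1 mRNA was measured by qRT-PCR, normalized to ACTB, GAPDH and POLR2A, and fitted bidirectionally against DMSO.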

[2] = read-out: Transforming Growth Factor (TGFA), TGFA (gene 7039); assay: LTEA_HepaRG_TGFA: Life Technologies and Expression Analysis (LTEA) Assay for Transforming Growth Factor (TGFA) using HepaRG (AID 2283532); details: mRNA level, 48 h; actives raise or lower the signal
Outline: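 Gene expression of TGFA was quantified by qRT-PCR after human HepaRG cells were treated for 48 h with test chemicals (eight concentrations, highest 100 uM, 0.5% DMSO). Activity in either direction was fitted relative to DMSO.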

[3] = read-out: Transforming Growth Factor (TGFB1), TGFB1 (gene 7040); assay: LTEA_HepaRG_TGFB1: Life Technologies and Expression Analysis (LTEA) Assay for Transforming Growth Factor (TGFB1) Transporter using HepaRG (AID 2283533); details: mRNA level, 48 h; actives raise or lower the signal
Outline: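 Differentiated HepaRG cells exposed 48 hr in serum-free induction medium to eight half-log concentrations up to 100 uM (0.5% DMSO), duplicate; TGFB1 mRNA by TaqMan qRT-PCR normalised to ACTB, GAPDH, POLR2A; bidirectional fit against DMSO.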

TIMP1, TIMP1 (gene 7076) = assay: LTEA_HepaRG_TIMP1: Life Technologies and Expression Analysis (LTEA) Assay for TIMP1 using HepaRG (AID 2283534); details: mRNA level, 48 h; actives raise or lower the signal
Outline: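 Differentiated HepaRG cells exposed 48 h in serum-free induction medium, duplicates, eight half-log concentrations from 100 uM in 0.5% DMSO. TIMP1 mRNA by qRT-PCR normalized to ACTB, GAPDH, POLR2A; bidirectional fitting against DMSO.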

[4] = read-out: Tumor necrosis factor receptor 1 (TNFRSF1A), TNFRSF1A (gene 7132); assay: LTEA_HepaRG_TNFRSF1A: Life Technologies and Expression Analysis (LTEA) Assay for Tumor necrosis factor receptor 1 (TNFRSF1A) using HepaRG (AID 2283535); details: mRNA level, 48 h; actives raise or lower the signal
Outline: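 Differentiated HepaRG cells in serum-free induction medium, exposed 48 h in duplicate to 8 half-log concentrations up to 100 uM in 0.5% DMSO. TNFRSF1A mRNA by Fluidigm TaqMan qRT-PCR, normalized to ACTB, GAPDH, POLR2A; bidirectional fit.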

[5] = read-out: Thyroid Hormone Responsive (THRSP), THRSP (gene 7069); assay: LTEA_HepaRG_THRSP: Life Technologies and Expression Analysis (LTEA) Assay for Thyroid Hormone Responsive (THRSP) using HepaRG (AID 2283536); details: mRNA level, 48 h; actives raise or lower the signal
Outline: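 Cell model: human HepaRG, approx. 100,000 cells/well, 0.5% DMSO vehicle. Exposure lasts 48 h; phenobarbital 1 mM serves as induction positive control. Gene expression is measured by qRT-PCR against three endogenous control genes.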

[6] = read-out: UDP glucuronosyltransferase (UGT1A1), UGT1A1 (gene 54658); assay: LTEA_HepaRG_UGT1A1: Life Technologies and Expression Analysis (LTEA) Assay for UDP glucuronosyltransferase (UGT1A1) using HepaRG (AID 2283538); details: mRNA level, 48 h; actives raise or lower the signal
Outline: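 HepaRG, 48 h chemical exposure (top 100 uM, half-log 8-pt, 0.5% DMSO vehicle), duplicate wells; qRT-PCR (TaqMan, Fluidigm array) for UGT1A1 mRNA, housekeeping-normalized; bidirectional curve fit vs DMSO baseline.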

[7] = read-out: X-box binding protein 1 (XBP1), XBP1 (gene 7494); assay: LTEA_HepaRG_XBP1: Life Technologies and Expression Analysis (LTEA) Assay for X-box binding protein 1 (XBP1) using HepaRG (AID 2283540); details: mRNA level, 48 h; actives raise or lower the signal
Outline: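 Differentiated human HepaRG cells in serum-free induction medium exposed 48 h in duplicate to eight half-log concentrations up to 100 uM in 0.5% DMSO. XBP1 mRNA measured by Fluidigm TaqMan qRT-PCR, normalized to ACTB, GAPDH, POLR2A; bidirectional fitting against DMSO.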

[8] = LTEA_HepaRG_LDH_cytotoxicity: Cytotoxicity Assessment in the Life Technologies and Expression Analysis (LTEA) Assay (AID 2283563; active = hit-call score of the fitted dose curve at least 0.9, where 1 is the maximum;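 as to AC50: LDH activity released into spent culture medium as a marker of cell death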)
Outline: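 Differentiated HepaRG cells in serum-free induction medium, exposed 48 h in duplicate to 8 half-log concentrations up to 100 uM in 0.5% DMSO. Cytotoxicity from LDH measured in spent medium, fit relative to DMSO.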

[9] = read-out: Cellular tumor antigen p53 (Homo sapiens) (UniProt P04637); assay: LTEA_HepaRG_TP53: Life Technologies and Expression Analysis (LTEA) Assay for Tumor Protein P53 (TP53) using HepaRG (AID 2283537); details: mRNA level, 48 h; actives raise or lower the signal
Outline: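 HepaRG, 48 h exposure, top 100 uM, half-log 8-point, 0.5% DMSO vehicle, duplicates. Read: TP53 mRNA by TaqMan qRT-PCR, normalised to ACTB/GAPDH/POLR2A; bidirectional fit vs DMSO.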

Measured: AC50

Cellular tumor antigen p53 (Homo sapiens), sequence (P04637 whole entry, looked up): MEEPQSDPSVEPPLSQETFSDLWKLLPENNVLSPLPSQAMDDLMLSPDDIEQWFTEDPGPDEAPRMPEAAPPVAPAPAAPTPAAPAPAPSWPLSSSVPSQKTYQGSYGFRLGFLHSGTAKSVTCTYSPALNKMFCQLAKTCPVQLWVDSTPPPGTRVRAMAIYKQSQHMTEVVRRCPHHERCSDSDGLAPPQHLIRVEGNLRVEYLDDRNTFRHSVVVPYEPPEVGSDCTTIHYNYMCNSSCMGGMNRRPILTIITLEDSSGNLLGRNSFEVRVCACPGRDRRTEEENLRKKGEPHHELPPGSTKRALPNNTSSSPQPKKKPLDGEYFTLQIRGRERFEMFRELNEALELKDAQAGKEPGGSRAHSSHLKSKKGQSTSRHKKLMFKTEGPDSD

Oc1cc(Cl)c(Cl)cc1Cl
active: [8] 84.8 µM
inactive: [1] | [2] | [3] | TIMP1, TIMP1 (gene 7076) | [4] | [5] | [6] | [7]

COc1ccccc1N
inactive: [1] | [2] | [3] | TIMP1, TIMP1 (gene 7076) | [4] | [5] | [6] | [7] | [8]

Oc1c(Cl)cc(Cl)cc1Cl
inactive: [1] | [2] | [3] | TIMP1, TIMP1 (gene 7076) | [4] | [5] | [6] | [7]
active: [9] 50 µM

OCCN(CCO)CCO
inactive: [1] | [2] | [3] | TIMP1, TIMP1 (gene 7076) | [4] | [5] | [6] | [7] | [8]

O=C(N[C@H]1CN2CCC1CC2)c1ccc2c(c1)OCCO2
inactive: [1] | [2] | [3] | TIMP1, TIMP1 (gene 7076) | [4] | [5] | [6] | [7] | [8]

Clc1cccc(Cl)c1Cl
inactive: [1] | [2] | [3] | TIMP1, TIMP1 (gene 7076) | [4] | [5] | [6] | [7] | [8]

N#Cc1cccnc1
inactive: [1] | [2] | [3] | TIMP1, TIMP1 (gene 7076) | [4] | [5] | [6] | [7] | [8]

CN(C)C(=S)S
inactive: [1] | [2] | [3] | TIMP1, TIMP1 (gene 7076) | [4] | [5] | [6] | [7] | [8]

CC(C)(C)c1ccccc1O
active: [6] 4.14 µM
inactive: [1] | [2] | [3] | TIMP1, TIMP1 (gene 7076) | [4] | [5] | [7] | [8]

Clc1cccc(Cl)c1
inactive: [1] | [2] | [3] | TIMP1, TIMP1 (gene 7076) | [4] | [5] | [6] | [7] | [8]

O=C(O)C1(c2ccc3c(c2)OC[C@H](Cc2ccc(-c4ccccc4)cc2)[C@H]3O)CCCC1
active: [3] 77.5 µM | TIMP1, TIMP1 (gene 7076) 78.8 µM | [8] 77.6 µM
inactive: [1] | [2] | [4] | [5] | [6] | [7]

CCCCCCCCCCCCc1cccc(S(=O)(=O)O)c1
inactive: [1] | TIMP1, TIMP1 (gene 7076) | [4] | [7] | [8]
active: [2] 45 µM | [3] 45 µM | [5] 66.9 µM | [6] 22.9 µM

CC(C)O.CC(C)O.OCCN(CCO)CCO.OCCN(CCO)CCO.[Ti]
inactive: [1] | [2] | [3] | TIMP1, TIMP1 (gene 7076) | [4] | [5] | [6] | [7]

Cc1cc(C)cc(C)c1
inactive: [1] | [2] | [3] | TIMP1, TIMP1 (gene 7076) | [4] | [5] | [6] | [7] | [8]
